Screens: PubChem BioAssay, National Center for Advancing Translational Sciences (NCATS)
In the library only some 14% were active in any assay of this set; here they are far more common.
CHX counter – Cycloheximide Counterscreen for Small Molecule Inhibitors of Shiga Toxin; cell reporter, cycloheximide protein synthesis inhibition counterscreen; max response, %; hit rate 12% among 300,000; AID 2314, 2010; in the data active = max response mostly above about 13%, no sharp cut-off; inactive = mostly below about 14%; also: read at 38.3 µM for the half of the compounds with a filed dose; 0% is about no effect
Shiga inhibitor – A qHTS for Small Molecule Inhibitors of Shiga Toxin; inhibition, % at 38.7 µM; AID 2315, 2010; Vero cells, Shiga toxin protein synthesis inhibition reporter; hit rate 9.2% among 290,000; in the data active = inhibition mostly above about 28%, no sharp cut-off; inactive = mostly below about 43%; also: 0% is about no effect
Giardia FBPA inh – qHTS Assay for Inhibitors of Fructose-1,6-bisphosphate Aldolase from Giardia Lamblia. A8B2U2. purified Giardia FBPA. Potency, µM (doses to about 59.6 µM), inactives show at the highest dose activity, negative = inhibition, actives largely listed as inhibitors. hit rate 0.71% among 290,000. AID 2451, 2010; also: potency is read from the fitted curve at half-maximal effect; % is scaled to controls: 0 for no effect and ±100 for the full control effect; nearly all actives have a fitted effect of over 55% in size
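Giardia FBPA (40 nM reagent) was preincubated 10 min at RT with compound (up to 57.5 uM final), then substrate plus GAPDH/TPI/NAD/arsenate coupling system with diaphorase/resazurin was added; resorufin fluorescence (525/598 nm) was read after 20 min.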
LmPK inh – qHTS Assay for Inhibitors of Leishmania Mexicana Pyruvate Kinase (LmPK); Q27686; purified LmPK, Kinase-Glo ATP luminescence, 1 h; Potency, µM (top dose mostly 57.5 µM), inactives show at the top dose activity change, negative = inhibition, usual class: inhibitors; hit rate 0.37% among 290,000; also: potency is read from the fitted curve at half-maximal effect; % is scaled to controls: 0 for no effect and ±100 for the full control effect
Target sequence (Q27686 whole entry, looked up): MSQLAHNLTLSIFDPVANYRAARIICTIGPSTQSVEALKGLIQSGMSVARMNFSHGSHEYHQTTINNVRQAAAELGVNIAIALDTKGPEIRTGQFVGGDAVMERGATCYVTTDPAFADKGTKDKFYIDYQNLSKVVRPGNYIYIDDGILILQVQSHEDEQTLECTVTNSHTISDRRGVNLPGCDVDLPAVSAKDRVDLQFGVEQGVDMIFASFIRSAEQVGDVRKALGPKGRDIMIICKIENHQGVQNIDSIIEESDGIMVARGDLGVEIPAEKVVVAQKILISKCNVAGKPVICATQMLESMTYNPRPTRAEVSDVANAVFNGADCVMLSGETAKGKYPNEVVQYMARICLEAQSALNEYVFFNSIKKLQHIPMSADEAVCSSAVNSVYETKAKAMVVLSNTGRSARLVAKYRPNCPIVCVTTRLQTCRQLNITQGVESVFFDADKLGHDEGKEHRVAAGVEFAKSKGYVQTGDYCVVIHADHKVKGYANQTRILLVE
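ATP generated from ADP (0.1 mM) and PEP (0.5 mM) by 0.1 nM LmPK over 1 h at room temperature (pH 7.2 imidazole buffer) was detected by coupled luciferase luminescence. Values were normalized to uninhibited and no-enzyme wells.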
NS1 inh – qHTS Assay for Inhibitors of Influenza NS1 Protein Function. Potency, µM (titrated, usually from 46.1 µM), for inactives: at the highest dose activity, positive = more growth. hit rate 0.4% among 270,000; calls by dose curve; also: potency is read from the fitted curve at half-maximal effect; actives are rising curves; nearly all actives have a fitted effect of over 50% in size
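S. cerevisiae expressing influenza A NS1, grown in glucose, washed, then diluted 1:100 into pH 6.0 -URA galactose medium with 23 nl compound. Growth recovery read as OD600; NS1-free strain serves as control.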
An asterisk follows results filed as active; [ ] = remark or other dose. Unless noted, calls follow the shape of the dose curve; as a rule, active = well fitted curve in the direction sought with a large enough effect; inconclusive = small, poorly fitted or top-dose-only effect, or another doubt; inactive = no such curve, though single readings can be large; an effect the other way counts as inactive or inconclusive.

For O=C(CCN1C(=O)C2CC=C(Cl)CC2C1=O)NCc1ccccc1 (centres undefined) the results were CHX counter 1.4, Shiga inhibitor -0.7, Giardia FBPA inh 2.6%, LmPK inh -1.3% and NS1 inh 2.0%[9.22 µM].
For CC(C)C[C@H](NC(=O)[C@H](CCCCN)NC(=O)[C@H](CCCNC(=N)N)NC(=O)[C@H](C)NC(=O)[C@H](CO)NC(=O)[C@H](CCCCN)NC(=O)[C@H](CCCNC(=N)N)NC(=O)[C@H](C)NC(=O)CNC(=O)[C@@H](NC(=O)[C@H](Cc1ccccc1)NC(=O)CNC(=O)CNC(=O)[C@@H](N)Cc1ccccc1)[C@@H](C)O)C(=O)N[C@@H](C)C(=O)N[C@@H](CC(N)=O)C(=O)N[C@@H](CCC(N)=O)C(=O)O the results were CHX counter -1.1, Shiga inhibitor 16.0 and Giardia FBPA inh -0.2%.
`C/C(=N\Nc1nccnc1Cl)c1ccc(Br)cc1` gave CHX counter 29.7*, Shiga inhibitor 77.6*, Giardia FBPA inh inconclusive, LmPK inh -2.6% and NS1 inh 7.0%.
For CC1(C)CCc2cc(-c3ccn(S(=O)(=O)c4ccccc4Cl)n3)ccc2O1 the results were CHX counter 16.5*, Shiga inhibitor 38.4, Giardia FBPA inh -9.8%, LmPK inh 8.3% and NS1 inh -2.3%.
For O=C(CNC(=O)c1cccs1)NCC(=O)OCc1c(Cl)cccc1Cl the results were CHX counter -3.9, Shiga inhibitor -16.4, Giardia FBPA inh 5.7%, LmPK inh -1.6% and NS1 inh -4.0%.
For Cc1ccc(OCCCn2c(=O)sc3ccccc32)cc1 the results were CHX counter 24.2*, Shiga inhibitor 18.8, LmPK inh 1.0% and NS1 inh -27.7%.
COCCNC(=O)c1ccc2ccccc2n1 was read as CHX counter 26.5*, Shiga inhibitor 33.5, Giardia FBPA inh -2.7%, LmPK inh 0.4% and NS1 inh -9.0%.
Screening CCc1cc(C(c2ccc(F)cc2)N2CCOCC2)c(NC(=O)c2ccccc2)s1 (centres undefined) returned CHX counter 15.9, Shiga inhibitor 21.1, LmPK inh -0.2% and NS1 inh -18.7%.
`CC(=O)O[C@@H]1CC[C@@]2(C)[C@H](C1)[C@H](OC(C)=O)C[C@@H]1[C@@H]2C[C@H]2[C@@H]3CN4C[C@H](C)CC[C@H]4[C@H](C)[C@H]3CC[C@@]12O` gave CHX counter 7.9, Shiga inhibitor -12.4 and Giardia FBPA inh 2.4%.
Screening Cc1ccc(NC(=S)NCC2CCCO2)cc1C (centres undefined) returned CHX counter 9.0, Shiga inhibitor 12.0, Giardia FBPA inh -7.9%, LmPK inh 4.3% and NS1 inh -3.6%.
`COC(=O)NC(/C(C(=O)OC)=C(\C)NCc1ccccc1)c1ccc(Cl)cc1` (centres undefined) gave Giardia FBPA inh -0.8%[12.9 µM].
COC(=O)c1sccc1NC(=O)CSc1cccc(Cl)c1Cl was read as CHX counter 11.6*, Shiga inhibitor 27.2, Giardia FBPA inh -12.1%, LmPK inh -2.7% and NS1 inh -21.0%.
For COc1cccc(-c2nn(-c3ccccc3)cc2/C=C(/NC(=O)c2ccccc2)C(=O)O)c1 the results were CHX counter -1.8, Shiga inhibitor 3.2, Giardia FBPA inh 16.8%, LmPK inh 2.6% and NS1 inh -5.1%.
COc1ccc(-c2cc(-c3cc(OC)ccc3O)[nH]n2)cc1 was read as CHX counter 45.1*, Shiga inhibitor 97.4*, Giardia FBPA inh -5.5%, LmPK inh 1.6% and NS1 inh -142.5%.
For N=C(N)SCc1cccc2c(=O)cc(-c3ccccc3)oc12 the results were NS1 inh 13.7%.
For CCN(C(=O)COC(=O)/C=C/c1c(C)nn(-c2ccccc2)c1C)C1CCS(=O)(=O)C1 (centres undefined) the results were CHX counter 2.9, Shiga inhibitor -7.3, Giardia FBPA inh 1.5%, LmPK inh -3.2% and NS1 inh -8.5%.
`CCOC(=O)c1c(C)nc2ccccc2c1-c1ccccc1` gave CHX counter -3.5, Shiga inhibitor -11.2, Giardia FBPA inh 14.2%, LmPK inh 0.8% and NS1 inh -30.5%.
For COc1ccc(NC(=O)N2CCCC3(CCN(C(=O)c4ccc(OC)cc4)CC3)C2)cc1 the results were Giardia FBPA inh 0.1%.
For COc1cc(N)ccc1NC(=O)c1cc2ccccc2o1 the results were CHX counter 41.9*, Shiga inhibitor 63.8*, Giardia FBPA inh 1.0%, LmPK inh -1.8% and NS1 inh 13.2%.
Screening Cc1cc(C)nc(SCC(=O)c2ccc(F)cc2F)n1 returned CHX counter 20.0*, Giardia FBPA inh -12.8%, LmPK inh 1.1% and NS1 inh 1.2%.
Screening Cc1ccc(Cc2cc(-c3ccc(C)cc3)n[nH]c2=O)cc1 returned CHX counter 39.7*, Shiga inhibitor 51.6*, Giardia FBPA inh 4.2%, LmPK inh -3.3% and NS1 inh -1.6%.
